Cycloheximide cs: counter-screen for Shiga toxin inhibitors: cycloheximide protein synthesis inhibition; cell reporter, cycloheximide protein synthesis inhibition counterscreen; max response, %; actives 12% (n = 300,000); in the data active = max response mostly above about 13%, no sharp cut-off; inactive = mostly below about 14%; note: read at 38.3 µM for the half of the compounds with a filed dose
Pf growth 48h: P. falciparum growth inhibition at 48 hours (one generation); Potency, µM (top dose mostly 28.7 µM), most hits filed as inhibitors; P. falciparum luciferase growth in erythrocytes, 48 h; actives 5.9% (n = 310,000)
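Luminescence readout; reporter = integrated firefly luciferase in P. falciparum. RBC culture at 2% hematocrit, 0.1% parasitemia final, 37 C/5% CO2; decreased signal taken as growth inhibition.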
Shiga inhibitor: inhibitors of Shiga toxin in Vero cells; Vero cells, Shiga toxin protein synthesis inhibition reporter; inhibition, % at 38.7 µM; actives 9.2% (n = 290,000); AID 2315; in the data active = inhibition mostly above about 28%, no sharp cut-off; inactive = mostly below about 43%
Pf growth 96h: inhibits malaria parasite growth, 96 h; P. falciparum luciferase reporter growth, 96 h; Potency, µM (series often up to 28.7 µM), most hits filed as inhibitors; actives 6.9% (n = 320,000); AID 504834
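P. falciparum expressing integrated firefly luciferase, in erythrocytes at 2% hematocrit, 0.05% parasitemia, incubated with compounds 96 h at 37 C, 5% CO2. Growth inhibition read as loss of luminescence; two-generation exposure targets delayed-death apicoplast inhibitors.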
A number is an active result; n = inactive; u = inconclusive; x = no result given; [ ] = remark or other dose. This is a sample that favours compounds with a hit; in the whole collection about 21% have one here. Unless noted, calls come from the whole dose curve; as a rule, active = well fitted inhibition curve with a large enough effect; inconclusive = small, poorly fitted or top-dose-only effect, or another doubt; inactive = no such curve, though single readings can be large or run the other way.

SMILES	Cycloheximide cs	Pf growth 48h	Shiga inhibitor	Pf growth 96h
CN(c1cccc(NC(=O)c2ccc(Cl)c(S(=O)(=O)N3CCOCC3)c2)c1)S(C)(=O)=O	n	u	n	u
O=C(O)CCc1ccc(-c2ccc(Br)cc2)n1-c1cccc(O)c1	32.3	n	86.8	n
O=C(NCc1ccc2c(c1)OCO2)c1cc2ccccc2oc1=O	n	n	n	n
O=Nc1c(O)n(Cc2cccc(C(F)(F)F)c2)c2ccccc12	n	u	n	n
COc1cccc(CC(NC(C)=O)C(=O)NC2CCN(C(=O)c3ccc(Cl)cc3)CC2)c1 (configuration not stated)	n	n	n	n
CCCNC(=O)c1cc(-c2ccc(Br)cc2)on1	33.9	n	66.1	u
Cc1cc(/C=C(/C#N)c2nc3ccccc3[nH]2)c(C)n1-c1ccccc1C(=O)O	n	8.28µM	n	n
O=C(O)Cn1ccc2cc(S(=O)(=O)N3CCCCCC3)ccc21	n	n	n	u
c1ccc2[nH]c(N3CCOCC3)nc2c1	n	n	n	n
O=C(O)CSc1nnc(-c2ccc3c(c2)OCO3)o1	n	n	n	x
COC(=O)c1c(NC(=O)C(=O)NCC2CCCO2)sc2c1CC(C)(C)OC2 (configuration not stated)	n	u	n	u
Cc1ccc(OCC(=O)Nc2ccc(S(=O)(=O)Nc3cc(C)nc(C)n3)cc2)c(C)c1	x	u	x	n
CC(C)OCCCNC(=S)Nc1ccc2nc3n(c(=O)c2c1)CCCCC3	n	n	n	n
CC(C)Cc1nc(SCC(=O)N2CCCCC2)c2c(=O)n(C)c(=O)n(C)c2n1	n	n	n	n
Cc1ccccc1CSc1ccc(-c2ccc3c(c2)OCO3)nn1	49	n	82	n
CCCCC[C@H](O)/C=C/[C@H]1CCC(=O)[C@@H]1CCCCCCC(=O)N1CCCCC1CO (some centres not stated)	n	9.3µM	n	u
N#Cc1nc(COc2ccc(Cl)cc2Cl)oc1N1CCN(c2ccccc2)CC1	n	n	n	u
O=C1CC(NS(=O)(=O)c2ccccc2F)CN1c1ccc2c(c1)OCCO2 (configuration not stated)	x	n	x	n
Cc1ccc2nc(N/C(=N/S(=O)(=O)c3ccc(F)cc3F)c3ccccc3)sc2c1	30.7	n	66.2	n
O=S(=O)(NCc1ccc(F)cc1)c1ccc(-n2cccn2)cc1	n	n	n	u
O=C(NCCc1ccc(S(=O)(=O)N2CCCC2)cc1)c1cccs1	n	n	n	n
CCc1nc(C(N)=O)c2[nH]c(=O)n(-c3ccccc3F)c2n1	n	n	n	n
CSc1nccc(N/N=C/c2ccccc2)n1	59.4	n	89.6	n
O=c1[nH]c(N2CCN(c3ccccc3)CC2)nc2c1CCCC2	n	x	n	n
O=C(Nc1cccc2ccccc12)N1N=CCC1c1ccccc1 (configuration not stated)	59.3	n	109.0	n
SMILES	Cycloheximide cs	Pf growth 48h	Shiga inhibitor	Pf growth 96h
Cc1cccc(NC(=S)N2CCN(c3ccccn3)CC2)c1	n	n	n	u
Cc1ccc(OCC(=O)N/N=C/c2ccc([N+](=O)[O-])o2)cc1	n	10µM	n	u
Cc1ccc(N2CCCC2=O)cc1S(=O)(=O)N1CCOCC1	n	n	n	u
CCOC(=O)N1CCN(C(=O)CNC(=O)c2ccc(Br)cc2)CC1	n	n	n	u
NS(=O)(=O)c1ccc(CCNC(=O)CSc2cccs2)cc1	n	n	n	n
COc1cccc(CN2CCN(Cc3nc(-c4cccc(F)c4F)oc3C)CC2=O)c1	n	13.1µM	n	u
Cc1nn(C)c(C(=O)Nc2ccn(Cc3c(F)c(F)cc(F)c3F)n2)c1[N+](=O)[O-]	n	n	n	x
OC(CNCC1CCCO1)Cn1c2ccc(Cl)cc2c2cc(Cl)ccc21 (configuration not stated)	n	0.37µM	n	n
COc1ccc(/C=C/C(=O)Oc2cccc(/C=N/NC(=O)c3cccc(F)c3)c2)cc1	95	n	129	n
COc1ccc(C2CC(=O)c3c(C)nc(N4CCN(Cc5ccccc5)CC4)nc3C2)cc1OC (configuration not stated)	n	8.28µM	n	10.4µM
Cc1ccc(OCC(=O)Nc2ccccc2-c2ccccc2)cc1	n	n	n	n
CC(=O)O[C@]1(C(C)=O)CC[C@H]2[C@@H]3C[C@H](C)C4=CC(=O)CC[C@]4(C)[C@H]3CC[C@@]21C	n	13µM	n	12µM
Cc1nc(CC(C)C)cc(C(=O)N2CCCC(CNS(=O)(=O)c3cccs3)C2)n1 (configuration not stated)	n	n	n	8.3µM
Oc1ccc(Br)cc1-c1cc(-c2ccccc2F)[nH]n1	64	9.3µM	77	n[5.75 µM]
COc1ccc(N(CC(=O)Nc2ccc3c(c2)OCCO3)S(=O)(=O)c2c(C)noc2C)cc1	11	u	n	n

Assay outcomes (PubChem)
